# Data taken from the supplement of paper PMC8728848.
# This excerpt belongs to a sample that is enriched for the strongest signals.
# Legend:
# Assay in all cases: glycan array binding signal (z-score within array); higher = stronger binding
# Conditions in all cases: glycan notation: IUPAC condensed, linker removed
# [1] = molecular target: Fuc(a1-2)Gal(b1-3)GalNAc(b1-3)Gal
# How it was run: (§1)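 Columns mapping to the same glycan were averaged after glycan names were converted to IUPAC-condensed notation. The data come from 3228 arrays in the Consortium for Functional Glycomics database, limited to those with an available protein sequence. Binding is reported as a within-array Z-score averaged across arrays of one protein sequence and across linkers.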
# [2] = molecular target: Fuc(a1-2)Gal(b1-3)GalNAc(b1-3)Gal(a1-4)Gal(b1-4)Glc
# How it was run: as §1
# Fuc(a1-2)Gal(b1-3)GlcNAc = molecular target: Fuc(a1-2)Gal(b1-3)GlcNAc
# How it was run: as §1
# [3] = molecular target: Fuc(a1-2)[Gal(a1-3)]Gal(b1-3)GalNAc(b1-3)Gal(a1-4)Gal(b1-4)Glc
# How it was run: as §1
# [4] = molecular target: Fuc(a1-2)[Gal(a1-3)]Gal(b1-3)GlcNAc
# How it was run: as §1
# [5] = molecular target: Fuc(a1-2)[GalNAc(a1-3)]Gal(b1-4)GlcNAc(b1-3)Gal(b1-4)GlcNAc(b1-3)Gal(b1-4)GlcNAc
# How it was run: as §1
# [6] = molecular target: Fuc(a1-2)[GalNAc(a1-3)]Gal(b1-4)[Fuc(a1-3)]GlcNAc
# How it was run: as §1
# [7] = molecular target: Fuc(a1-2)[GalNAc(b1-3)]Gal
# How it was run: as §1
# Fuc(a1-3)GlcNAc = molecular target: Fuc(a1-3)GlcNAc
# How it was run: as §1
# [8] = molecular target: Fuc(a1-3)[Gal(b1-4)]GlcNAc(b1-2)Man
# How it was run: as §1
# Gal(a1-3)Gal(b1-3)GlcNAc = molecular target: Gal(a1-3)Gal(b1-3)GlcNAc
# How it was run: as §1
# [9] = molecular target: Gal(a1-3)Gal(b1-3)GlcNAc(b1-2)Man(a1-3)[Gal(a1-3)Gal(b1-3)GlcNAc(b1-2)Man(a1-6)]Man(b1-4)GlcNAc(b1-4)GlcNAc
# How it was run: as §1
# [10] = molecular target: Gal(a1-3)Gal(b1-4)GlcNAc(b1-3)GalNAc
# How it was run: as §1
# [11] = molecular target: Gal(a1-4)Gal(b1-4)GlcNAc(b1-2)Man(a1-3)[Gal(a1-4)Gal(b1-4)GlcNAc(b1-2)Man(a1-6)]Man(b1-4)GlcNAc(b1-4)GlcNAc
# How it was run: as §1
# Gal(b1-2)Gal = molecular target: Gal(b1-2)Gal
# How it was run: as §1
# Gal(b1-3)Gal(b1-4)GlcNAc = molecular target: Gal(b1-3)Gal(b1-4)GlcNAc
# How it was run: as §1
# [12] = molecular target: Gal(b1-3)GalNAc(a1-3)[Fuc(a1-2)]Gal(b1-4)GlcNAc
# How it was run: as §1
# [13] = molecular target: Gal(b1-3)GlcNAc(b1-2)Man(a1-3)[Gal(b1-3)GlcNAc(b1-2)Man(a1-6)]Man(b1-4)GlcNAc(b1-4)[Fuc(a1-6)]GlcNAc
# How it was run: as §1
# [14] = molecular target: Gal(b1-3)GlcNAc(b1-2)[Gal(b1-3)GlcNAc(b1-6)]Man(a1-6)[Gal(b1-3)GlcNAc(b1-2)Man(a1-3)]Man(b1-4)GlcNAc(b1-4)GlcNAc
# How it was run: as §1
# Gal(b1-4)Gal = molecular target: Gal(b1-4)Gal
# How it was run: as §1
# Gal(b1-4)GlcNAc = molecular target: Gal(b1-4)GlcNAc
# How it was run: as §1
# [15] = molecular target: Gal(b1-4)GlcNAc(b1-2)[Gal(b1-4)GlcNAc(b1-4)]Man(a1-3)[Gal(b1-4)GlcNAc(b1-2)[Gal(b1-4)GlcNAc(b1-6)]Man(a1-6)]Man(b1-4)GlcNAc(b1-4)GlcNAc
# How it was run: as §1
# [16] = molecular target: Gal(b1-4)GlcNAc(b1-3)Gal(b1-4)GlcNAc(b1-3)Gal(b1-4)GlcNAc(b1-3)Gal(b1-4)GlcNAc(b1-2)[Gal(b1-4)GlcNAc(b1-3)Gal(b1-4)GlcNAc(b1-3)Gal(b1-4)GlcNAc(b1-3)Gal(b1-4)GlcNAc(b1-6)]Man(a1-6)[Gal(b1-4)GlcNAc(b1-3)Gal(b1-4)GlcNAc(b1-3)Gal(b1-4)GlcNAc(b1-3)Gal(b1-4)GlcNAc(b1-2)Man(a1-3)]Man(b1-4)GlcNAc(b1-4)[Fuc(a1-6)]GlcNAc
# How it was run: as §1
# [17] = molecular target: Gal(b1-4)GlcNAc(b1-3)Gal(b1-4)GlcNAc(b1-3)Gal(b1-4)GlcNAc(b1-3)Gal(b1-4)GlcNAc(b1-3)Gal(b1-4)GlcNAc(b1-2)Man(a1-3)[Gal(b1-4)GlcNAc(b1-3)Gal(b1-4)GlcNAc(b1-3)Gal(b1-4)GlcNAc(b1-3)Gal(b1-4)GlcNAc(b1-3)Gal(b1-4)GlcNAc(b1-2)Man(a1-6)]Man(b1-4)GlcNAc(b1-4)GlcNAc
# How it was run: as §1
# [18] = molecular target: Gal(b1-4)GlcNAc(b1-3)Gal(b1-4)[Fuc(a1-3)]GlcNAc(b1-3)Gal(b1-4)[Fuc(a1-3)]GlcNAc
# How it was run: as §1
# Gal3S(b1-3)GlcNAc = molecular target: Gal3S(b1-3)GlcNAc
# How it was run: as §1
# Gal3S(b1-4)Glc6S = molecular target: Gal3S(b1-4)Glc6S
# How it was run: as §1
# [19] = molecular target: Gal3S(b1-4)[Fuc(a1-3)]Glc6S
# How it was run: as §1
# [20] = molecular target: Gal3S(b1-4)[Fuc(a1-3)]GlcNAc6S
# How it was run: as §1
# Gal4S6S(b1-4)GlcNAc = molecular target: Gal4S6S(b1-4)GlcNAc
# How it was run: as §1
# Gal6S(b1-4)GlcNAc = molecular target: Gal6S(b1-4)GlcNAc
# How it was run: as §1
# [21] = molecular target: GalNAc(b1-3)Gal(a1-4)Gal(b1-4)GlcNAc
# How it was run: as §1
# [22] = molecular target: GalNAc(b1-3)Gal(a1-6)Gal(b1-4)Glc
# How it was run: as §1
# GalNAc(b1-4)GlcNAc = molecular target: GalNAc(b1-4)GlcNAc
# How it was run: as §1
# [23] = molecular target: GlcNAc(a1-4)Gal(b1-4)GlcNAc
# How it was run: as §1
# [24] = molecular target: GlcNAc(a1-4)Gal(b1-4)GlcNAc(b1-3)Gal(b1-4)[Fuc(a1-3)]GlcNAc(b1-3)Gal(b1-4)[Fuc(a1-3)]GlcNAc
# How it was run: as §1
# [25] = molecular target: GlcNAc(b1-3)Gal(b1-4)GlcNAc(b1-2)Man(a1-3)[GlcNAc(b1-3)Gal(b1-4)GlcNAc(b1-2)Man(a1-6)]Man(b1-4)GlcNAc(b1-4)[Fuc(a1-6)]GlcNAc
# How it was run: as §1
# Kdn(a2-3)Gal(b1-4)Glc = molecular target: Kdn(a2-3)Gal(b1-4)Glc
# How it was run: as §1
# [26] = molecular target: Neu5Ac(a2-3)Gal(b1-3)GlcNAc(b1-3)Gal(b1-4)GlcNAc
# How it was run: as §1
# [27] = molecular target: Neu5Ac(a2-3)Gal(b1-3)GlcNAc(b1-6)GalNAc
# How it was run: as §1
# [28] = molecular target: Neu5Ac(a2-3)Gal(b1-4)GlcNAc(b1-2)Man(a1-3)[Neu5Ac(a2-6)Gal(b1-4)GlcNAc(b1-2)Man(a1-6)]Man(b1-4)GlcNAc(b1-4)GlcNAc
# How it was run: as §1
# [29] = molecular target: Neu5Ac(a2-3)Gal(b1-4)GlcNAc(b1-2)[Neu5Ac(a2-3)Gal(b1-4)GlcNAc(b1-6)]Man(a1-6)[Neu5Ac(a2-3)Gal(b1-4)GlcNAc(b1-2)Man(a1-3)][GlcNAc(b1-4)]Man(b1-4)GlcNAc(b1-4)GlcNAc
# How it was run: as §1
# [30] = molecular target: Neu5Ac(a2-3)Gal(b1-4)GlcNAc(b1-3)Gal
# How it was run: as §1
# [31] = molecular target: Neu5Ac(a2-3)Gal(b1-4)GlcNAc(b1-3)Gal(b1-4)GlcNAc(b1-3)Gal(b1-4)GlcNAc(b1-2)Man(a1-3)[Neu5Ac(a2-3)Gal(b1-4)GlcNAc(b1-3)Gal(b1-4)GlcNAc(b1-3)Gal(b1-4)GlcNAc(b1-2)Man(a1-6)]GalNAc
# How it was run: as §1
# [32] = molecular target: Neu5Ac(a2-3)Gal(b1-4)GlcNAc(b1-3)[Neu5Ac(a2-3)Gal(b1-4)GlcNAc(b1-6)]GalNAc
# How it was run: as §1
# [33] = molecular target: Neu5Ac(a2-3)Gal(b1-4)GlcNAc(b1-6)[Gal(b1-3)]GalNAc
# How it was run: as §1
# [34] = molecular target: Neu5Ac(a2-6)Gal(b1-3)GlcNAc(b1-3)[Gal(b1-4)GlcNAc(b1-6)]Gal(b1-4)Glc
# How it was run: as §1
# [35] = molecular target: Neu5Ac(a2-6)Gal(b1-4)GlcNAc(b1-2)Man(a1-3)[Gal(b1-4)GlcNAc(b1-2)Man(a1-6)]Man(b1-4)GlcNAc(b1-4)GlcNAc
# How it was run: as §1
# [36] = molecular target: Neu5Ac(a2-6)Gal(b1-4)GlcNAc(b1-6)[Gal(b1-3)GlcNAc(b1-3)]Gal(b1-4)Glc
# How it was run: as §1
# [37] = molecular target: Neu5Ac(a2-6)GlcNAc(b1-4)GlcNAc(b1-4)GlcNAc
# How it was run: as §1
binder,measurement,setting,value
FimA-N1 (Actinomyces oris) (protein) MHHHHHHSSGVDLGTENLYFQSNATETPNYGNIKTDATGSLVIHKHLTGGGKDIGTPTGTAQNADDKGPAVEGVVFTAYPITDINLKDPAGWDTISNLSRTGVPDSACANPAAPTLGAHQFGTPKVSPATTKEGLATITEMPVQAYLVCETTTPGDIVQKAKPFVVTIPHPNTAAGADGQWIYDVNVYPKNEAIDVDKTIQAQK,glycan array binding signal (z-score),[1],2.83
same,glycan array binding signal (z-score),[2],-0.245
same,glycan array binding signal (z-score),Fuc(a1-2)Gal(b1-3)GlcNAc,-0.136
same,glycan array binding signal (z-score),[3],0.011
same,glycan array binding signal (z-score),[4],1.81
same,glycan array binding signal (z-score),[5],-0.23
same,glycan array binding signal (z-score),[6],0.129
same,glycan array binding signal (z-score),[7],1.69
same,glycan array binding signal (z-score),Fuc(a1-3)GlcNAc,-0.336
same,glycan array binding signal (z-score),[8],0.002
same,glycan array binding signal (z-score),Gal(a1-3)Gal(b1-3)GlcNAc,1.89
same,glycan array binding signal (z-score),[9],-0.21
same,glycan array binding signal (z-score),[10],-0.363
same,glycan array binding signal (z-score),[11],0.207
same,glycan array binding signal (z-score),Gal(b1-2)Gal,1.45
same,glycan array binding signal (z-score),Gal(b1-3)Gal(b1-4)GlcNAc,-0.145
same,glycan array binding signal (z-score),[12],-0.448
same,glycan array binding signal (z-score),[13],-0.504
same,glycan array binding signal (z-score),[14],3.13
same,glycan array binding signal (z-score),Gal(b1-4)Gal,-0.308
same,glycan array binding signal (z-score),Gal(b1-4)GlcNAc,-0.171
same,glycan array binding signal (z-score),[15],-0.483
same,glycan array binding signal (z-score),[16],1.54
same,glycan array binding signal (z-score),[17],3.32
same,glycan array binding signal (z-score),[18],-0.434
same,glycan array binding signal (z-score),Gal3S(b1-3)GlcNAc,-0.055
same,glycan array binding signal (z-score),Gal3S(b1-4)Glc6S,3.06
same,glycan array binding signal (z-score),[19],1.9
same,glycan array binding signal (z-score),[20],7.57
same,glycan array binding signal (z-score),Gal4S6S(b1-4)GlcNAc,0.072
same,glycan array binding signal (z-score),Gal6S(b1-4)GlcNAc,0.396
same,glycan array binding signal (z-score),[21],0.521
same,glycan array binding signal (z-score),[22],-0.352
same,glycan array binding signal (z-score),GalNAc(b1-4)GlcNAc,-0.187
same,glycan array binding signal (z-score),[23],-0.509
same,glycan array binding signal (z-score),[24],0.476
same,glycan array binding signal (z-score),[25],-0.002
same,glycan array binding signal (z-score),Kdn(a2-3)Gal(b1-4)Glc,0.117
same,glycan array binding signal (z-score),[26],-0.463
same,glycan array binding signal (z-score),[27],0.079
same,glycan array binding signal (z-score),[28],-0.244
same,glycan array binding signal (z-score),[29],-0.572
same,glycan array binding signal (z-score),[30],-0.466
same,glycan array binding signal (z-score),[31],2.52
same,glycan array binding signal (z-score),[32],-0.03
same,glycan array binding signal (z-score),[33],-0.173
same,glycan array binding signal (z-score),[34],-0.454
same,glycan array binding signal (z-score),[35],6.46
same,glycan array binding signal (z-score),[36],-0.313
same,glycan array binding signal (z-score),[37],0.006
